Screening data deposited in PubChem by National Center for Advancing Translational Sciences (NCATS).
TGFb SMAD3 inh – qHTS for Inhibitors of TGF-b. HepG2 CAGA-GFP TGF-b/SMAD3 reporter, GFP fluorescence, 18 h; TGF-beta stimulated, 500 pg/mL final. Potency, µM (titrated, usually from 46.1 µM), for inactives: at the highest dose activity, negative = inhibition, actives largely listed as inhibitors. 410,000 compounds, 1.2% hits; note: % is set by controls: 0 for no effect and ±100 for the full control effect; nearly all actives have a fitted effect of over 65% in size
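Inhibition of TGF-beta-driven CAGA-GFP reporter expression in HEPG2 cells is measured by cellular GFP fluorescence after 18 h stimulation with 500 pg/mL recombinant TGF-beta in 1% FBS medium at 37 degrees C.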
TDP1 cell noCPT – qHTS for Inhibitors of human tyrosyl-DNA phosphodiesterase 1 (TDP1): qHTS in cells in absence of CPT. DT40 Tdp1-/- hTDP1 cells, no CPT, ATP luminescence, 48 h. Potency, µM (highest dose often 46.2 µM), for inactives: at the highest dose activity change, negative = growth inhibition, usual class: inhibitors. 420,000 compounds, 15% hits; note: % is set by controls: 0 for no effect and ±100 for the full control effect; nearly all actives have a fitted effect of over 55% in size
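Readout: luminescence from CellTiter-Glo after 30 min in the dark at RT. Cells: DT40 Tdp1-/- with stable hTDP1, 400/well. Exposure: compounds alone, ≥48 hr, 37 °C.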
DT40 TDP1 CPT – qHTS for Inhibitors of human tyrosyl-DNA phosphodiesterase 1 (TDP1): qHTS in cells in presence of CPT; 420,000 compounds, 12% hits; chicken DT40 Tdp1-/-;hTDP1 cells + 20 nM CPT, ATP luminescence, 48 h; Potency, µM (top dose mostly 46.2 µM), without a hit: at the top dose activity change, negative = growth inhibition, usual class: inhibitors; note: % is set by controls: 0 for no effect and ±100 for the full control effect; nearly all actives have a fitted effect of over 55% in size
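Chicken DT40 Tdp1-/- cells complemented with human TDP1, 400 cells/well, exposed to compounds plus 20 nM camptothecin for at least 48 h at 37 C; viability read as ATP content by CellTiter-Glo luminescence.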
HT1080-NT tox – qHTS for induction of synthetic lethality in tumor cells producing 2HG: qHTS for the HT-1080-NT fibrosarcoma cell line | HT-1080-NT fibrosarcoma viability, CellTiter-Glo ATP luminescence, 48 h | Potency, µM (highest dose often 46.1 µM), without a hit: at the highest dose activity, negative = less viability, hits mostly cytotoxic | 360,000 compounds, 1.6% hits;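 note: NT is the 2HG producing partner of a matched IDH1 knockdown line; 0% = DMSO-treated cells and -100% = media-only wells without cells; nearly all actives have a fitted effect of over 55% in size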
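A 48-hour cytotoxicity screen used HT-1080-NT cells plated 2 hours before compound delivery. ATP-based CellTiter-Glo luminescence measured viability, normalized to DMSO and no-cell controls.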
HepG2 tox – qHTS for Inhibitors of TGF-b: Cytotox Counterscreen. HepG2 CAGA-GFP viability, ATP luminescence, 18 h. Potency, µM (doses to about 46.1 µM), inactives show at the top dose activity change, negative = cytotoxicity, most hits filed as cytotoxic. 410,000 compounds, 0.76% hits. AID 588856, 2011
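HepG2 CAGA-GFP cells (1000/well, DMEM with 1% FBS) received compound, then TGF-beta at 500 pg/mL final, and were incubated 18 hours at 37 degrees C. Viability was read by CellTiter-Glo luminescence. Media-only wells were set as complete cell-killing and DMSO as no toxicity.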
HT1080 IDH1KD tx – qHTS for induction of synthetic lethality in tumor cells producing 2HG: qHTS for the HT-1080-IDH1KD cell line. HT-1080 IDH1 knockdown viability, ATP luminescence, 48 h. Potency, µM (series often up to 46.1 µM), without a hit: top-dose activity, negative = toxicity, actives largely listed as cytotoxic. 360,000 compounds, 2% hits;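 note: 0% = DMSO wells and -100% = cell-free medium wells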
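In this qHTS, HT-1080 cells depleted of IDH1 are exposed for 48 h at 37 °C to compound titrations. Toxicity is scored from CellTiter-Glo luminescence, with DMSO as full viability and medium alone as none.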
Active calls of the source: *; ? = inconclusive; nt = no result given; [ ] = another dose, or the depositor's remark. In the library only some 17% were active in any assay of this set; here they are far more common. Calls come from the whole dose curve; as a rule, active = well fitted curve in the direction sought with a large enough effect; inconclusive = small, poorly fitted or top-dose-only effect, or another doubt; inactive = no such curve, though single readings can be large; an effect the other way counts as inactive or inconclusive. Potency is the fitted concentration of half-maximal effect.

SMILES	TGFb SMAD3 inh	TDP1 cell noCPT	DT40 TDP1 CPT	HT1080-NT tox	HepG2 tox	HT1080 IDH1KD tx
COc1ccc(C(=O)NCC2Cc3c(F)ccc(-c4nc(C)cnc4C)c3O2)cc1F (configuration not stated)	nt	-24.8%	-2.2%[9.04 µM]	nt	nt	nt
COc1cccc(CNC(=O)c2c(C)nn(-c3ccc(F)cc3)c2-n2cccc2)c1	2.6%	nt	nt	nt	-17.3%	nt
CC(C)CC(=O)NC(NC(=S)Nc1sc2c(c1C#N)CCCC2)C(Cl)(Cl)Cl (configuration not stated)	15.8µM*	?	16.4µM*	?	-42.2%	?
CC1CN(C(=S)NC(=O)c2cccc([N+](=O)[O-])c2)CC(C)O1 (configuration not stated)	8.4%	16.4µM*	?	0.1%	17.8%	-3.2%[9.24 µM]
CCc1cccc(NC(=O)C2CCCN2S(=O)(=O)c2ccc3c(c2)CC(C)N3C(C)=O)c1 (configuration not stated)	-2.0%	11.6µM*	?	-4.5%	-1.8%	-11.2%
O=C(Cc1ccc([N+](=O)[O-])cc1)N1N=C2CCCCC2C1(O)C(F)(F)F (configuration not stated)	4.3%	?	-22.9%	-13.1%	29.6%	2.2%
COCCn1c(=O)c2c(nc3n2CCCN3CCc2ccccc2)n(C)c1=O	0.0%	-7.9%	4.5%	0.3%	-1.3%	2.9%
COc1cc(CCC(=O)Nc2ccc(Br)c(C(F)(F)F)c2)cc(OC)c1OC	15.8µM*	20.6µM*	18.4µM*	-8.2%	-46.7%	?
CC1(c2nnc(Cc3ccccc3)o2)CC(c2c(Cl)cccc2Cl)=NO1 (configuration not stated)	-1.4%	-19.7%	-10.9%	0.7%	-11.8%	4.7%
CCOC(=O)c1c(C)[nH]c(C)c1S(=O)(=O)N(C)CC(=O)Nc1cc(Cl)ccc1C	?	?	?	nt	-14.9%	nt
CC1CCCN(C(=O)COC(=O)c2ccc3[nH]c4c(c3c2)CCCC4)C1 (configuration not stated)	-18.0%	23.1µM*	?	-11.0%	-19.3%	-18.5%
Cc1nn(C)c(C(=O)NNC(=O)NC2CCCCC2)c1Cl	-3.9%	-5.7%	2.2%	-2.3%	3.8%	2.0%
CC(=O)c1cccc(NC(=O)c2cc(-c3ccco3)on2)c1	-16.6%	-27.6%	-3.5%	8.0%	-34.5%	4.6%
Cc1ccc(/C=C/C(=O)c2ccccc2O)cc1	?	?	?	?	-21.8%	?
O=C(c1cccc(F)c1)N1CCC2(CCCN(c3ccc(-c4ccccc4)cc3)C2)CC1	nt	?	0.0%	nt	nt	nt
COC(=O)[C@H](Cc1ccc(O)cc1)NC(=O)Cn1cnc2c(SC)nc(N)nc21	-1.4%	-3.1%	-0.7%	0.0%	-9.4%	-0.9%
COc1ccc(C(=O)N2CCC3(CC2)CCN(C(c2ccccc2)c2ccccc2)CC3)cc1	nt	-16.5%	-7.7%	nt	nt	nt
CC1(C(=O)Nc2ccc3[nH]ncc3c2)CCN1C(=O)CCc1ccccc1 (configuration not stated)	34.1%	?	?	15.7%	1.5%	18.6%
COc1ccccc1NC(=O)CCc1nnc2ccc(NCc3ccco3)nn12	15.7%	12.9%	0.8%	20.9%	1.4%	8.8%
CCN1C(=O)[C@H]2[C@@H](c3ccc(-c4cc(C(C)=O)cs4)cc3)N3CCCC[C@@]3(C(=O)OC)[C@H]2C1=O	?	18.4µM*	?	9.3%	2.1%	10.3%
OCCN1CCN(c2ncnc3c2sc2nc(N4CCOCC4)c4c(c23)CCC4)CC1	-17.0%	20.6µM*	?	?	-60.9%	9.2%[9.24 µM]
CCNC(=O)C(=O)c1c(-c2ccccc2)[nH]c2ccccc12	4.2%	-8.7%	-5.9%	1.9%	2.9%	11.0%
CC1CCCCC1N1CN=C(Nc2nc3ccccc3s2)NC1 (configuration not stated)	-6.7%	?	20.6µM*	-5.4%	-16.8%	-14.2%
O=C1c2cccc3cccc(c23)C(=O)N1CCN1CCN(CC(O)COCc2ccc(Cl)cc2)CC1 (configuration not stated)	14.1µM*	14.6µM*	8.2µM*	20.6µM*	12.6µM*	?
COc1cccc(NC(=O)CN(C)C(C)C(=O)N2CCCCC2)c1 (configuration not stated)	16.9%	-11.6%	-24.7%	-1.1%	6.3%	15.5%
SMILES	TGFb SMAD3 inh	TDP1 cell noCPT	DT40 TDP1 CPT	HT1080-NT tox	HepG2 tox	HT1080 IDH1KD tx
C=CCc1ccccc1OCCNCc1ccccc1	-5.4%	16.4µM*	?	-1.4%	-12.0%	?
Cc1cc(=O)[nH]c(SCc2cccc3ccccc23)n1	?	-25.5%	-1.3%	-6.5%	-2.9%	-0.9%
CCOC(=O)c1c(C)[nH]c(C)c1C(=O)COC(=O)/C=C/c1ccc(OC)cc1	0.6%	8.2µM*	7.31µM*	?	1.4%	14.6µM*
COc1ccc(NC(C)=O)cc1NC(=O)CSc1nnc(C2CCCCC2)n1N	-1.6%	-12.5%	2.2%	9.9%	-5.7%	7.6%
O=C1C2C3C=CC(CC3)C2C(=O)N1/N=C/c1c[nH]c2ccccc12 (configuration not stated)	7.1%	-12.1%	-3.1%	-7.3%	5.2%	4.0%
COc1ccc(OCCn2c(C)nc3cc(C)c(C)cc32)cc1	?	20.6µM*	14.6µM*	nt	-45.4%	nt
NNC(=O)c1sccc1OCc1cccc(C(F)(F)F)c1	2.1%	?	20.6µM*	-6.1%	0.3%	-0.4%
COc1cc(Cn2c3ccc(NC(=O)CCc4ccc(O)cc4)cc3c(=O)n2C)ccc1F	-1.7%	20.6µM*	?	?	-0.4%	?
O=C(N/N=C/c1ccc[nH]1)c1sc2ccccc2c1Cl	?	13µM*	13µM*	?	-11.5%	?
N#Cc1c(NC(=O)CCC(=O)O)sc2c1CCCC2	14.2%	-0.4%	0.581µM*	7.3%	19.1%	-0.5%
COc1ccccc1N1CCN(CCCCNC(=O)c2ccc3ccccc3c2)CC1	27.8%	20.6µM*	?	?	-38.4%	?
Nc1c(C(=O)Nc2ccccc2)sc2nc(-c3ccco3)ccc12	4.1%	18.4µM*	23.1µM*	-16.9%	-14.5%	?
O=C(Cc1nc2ccccc2[nH]1)N1CCC(n2c(C3CCC3)nc3cccnc32)CC1	nt	-16.7%	-7.4%	nt	nt	nt
COc1cc(NC(=O)Cn2ccsc2=N)cc(OC)c1	-15.9%	-20.6%	?	8.5%	-0.9%	12.4%
